HP1b chromo inh: HTS for Inhibitors of HP1-beta Chromodomain Interactions with Methylated Histone Tails; AlphaScreen HP1-beta / biotin-H3K9me3 peptide binding; Potency, µM (doses to about 114 µM), most hits filed as inhibitors; hit rate 0.56% among 390,000; further: nearly all actives have a fitted effect of over 70% in size
Target sequence (P83916 whole entry, looked up): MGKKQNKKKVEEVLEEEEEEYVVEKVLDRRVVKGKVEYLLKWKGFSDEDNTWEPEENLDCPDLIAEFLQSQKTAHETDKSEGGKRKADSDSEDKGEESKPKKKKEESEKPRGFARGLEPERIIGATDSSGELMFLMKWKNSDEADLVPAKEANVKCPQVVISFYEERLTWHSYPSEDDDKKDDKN
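HP1-beta protein (50 nM final) preincubated 30 min at room temperature with biotinylated H3(1-18)K9me3 peptide (50 nM) in PBS pH 7.4, 0.01% Tween-20, then compound added for 30 min. AlphaScreen streptavidin donor/nickel chelate acceptor beads (10 ug/mL final), 30 min dark, luminescence read.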
BAZ2B inh: qHTS Assay for Inhibitors of BAZ2B | AlphaScreen BAZ2B-H3K14Ac peptide displacement | Potency, µM (highest dose often 114 µM), actives largely listed as inhibitors | hit rate 4.4% among 360,000 | AID 504333, 2011; further: nearly all actives have a fitted effect of over 60% in size
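Complex of BAZ2B and biotin-H3K14Ac (50 nM apiece) forms over 30 min at RT, then faces library compounds up to 110 uM for another 30 min; AlphaScreen beads added, 20 min dark incubation, luminescence read.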
L3MBTL1 inh: qHTS Assay for the Inhibitors of L3MBTL1; hit rate 0.66% among 230,000; Potency, µM (series often up to 57.1 µM), actives largely listed as inhibitors; AlphaScreen L3MBTL1–H3K9me1 peptide binding; further: nearly all actives have a fitted effect of over 60% in size
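Displacement of a biotinylated histone H3(1-15) peptide monomethylated at Lys9 (75 nM) from L3MBTL1 (50 nM) was measured by AlphaScreen after a 30 min room-temperature compound incubation; cefsulodin titration served as intraplate control.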
Sfp PPTase inh: qHTS Assay for Inhibitors of Bacillus subtilis Sfp phosphopantetheinyl transferase (PPTase) | AID 1490, 2009 | Biochemical Sfp PPTase activity, qHTS | Potency, µM, usual class: inhibitors | hit rate 3.5% among 310,000 | 4'-phosphopantetheinyl transferase ffp (Bacillus subtilis), Q9F4F7;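 further: the enzyme is Sfp with the accession as filed and its product quenches rhodamine fluorescence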
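Fluorescence-quenching assay: 15 nM Sfp-PPTase preincubated 15 min at room temperature with compound, then 5 uM rhodamine-CoA and 12.5 uM BHQ-2-labelled YbbR peptide added. Fluorescence (ex 525/em 598 nm) read at start and after 30 min; difference gives rate.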
JMJD2A Tudor inh: qHTS Assay for Inhibitors of JMJD2A-Tudor Domain | Potency, µM (top dose mostly 114 µM), hits mostly inhibitors | Lysine-specific demethylase 4A (Homo sapiens), O75164 | AlphaScreen JMJD2A-Tudor / H3K4me3 peptide binding | hit rate 4.4% among 390,000 | AID 504339, 2011; further: nearly all actives have a fitted effect of over 50% in size
G9a block: qHTS Assay for Inhibitors of Histone Lysine Methyltransferase G9a. Histone-lysine N-methyltransferase EHMT2 (Homo sapiens), Q96KQ7. G9a H3K9 monomethylation, AlphaScreen, 2 h. Potency, µM (doses to about 102 µM), most hits filed as inhibitors. hit rate 8.8% among 350,000; further: nearly all actives have a fitted effect of over 75% in size
Target sequence (Q96KQ7 913-1193 limits assumed): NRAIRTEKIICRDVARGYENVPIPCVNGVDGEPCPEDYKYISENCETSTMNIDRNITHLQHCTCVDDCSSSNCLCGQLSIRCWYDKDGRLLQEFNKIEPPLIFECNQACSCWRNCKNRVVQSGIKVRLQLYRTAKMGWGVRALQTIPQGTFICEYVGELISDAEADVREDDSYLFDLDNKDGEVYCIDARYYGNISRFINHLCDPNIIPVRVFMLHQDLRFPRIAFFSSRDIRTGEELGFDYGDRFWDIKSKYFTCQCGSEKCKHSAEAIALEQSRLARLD
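Compounds were preincubated with 20 nM G9a for 15 min, after which biotinylated H3K9 peptide (500 nM) and SAM (20 uM) started a 2 h room-temperature reaction. Monomethylated product was quantified by antibody-based AlphaScreen chemiluminescence.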
Hits are given with their value; 0 = inactive; ? = inconclusive; - = no result given; [ ] = dose if it differs, or a comment. Only some compounds are listed: those with a hit (about 12% of all), similar ones and a draw of the others. The call rests on the fitted dose curve; in most records, active means well fitted curve in the direction sought with a large enough effect; inconclusive means small, poorly fitted or top-dose-only effect, or another doubt; inactive means no such curve, though single readings can be large; an effect the other way counts as inactive or inconclusive.

SMILES	HP1b chromo inh	BAZ2B inh	L3MBTL1 inh	Sfp PPTase inh	JMJD2A Tudor inh	G9a block
C[C@H]1Cc2c(-c3ccccc3)nc3c(c2CO1)CN(C(=O)C1CCCCC1)CC3	-	-	-	0	-	-
Brc1ccc(CN2CCCCCC2)cc1	?	-	-	-	28.2µM	-
CN(C)c1ccc(NC(=O)CSC2=Nc3ccccc3C3=NC(CCC(=O)NCc4cccs4)C(=O)N23)cc1 (stereo not given)	0	?	-	-	?	?
Cc1ccc(CSCC(=O)Nc2cc(S(=O)(=O)N3CCOCC3)ccc2OC(C)C)cc1	0	?	0	-	0	50µM
CCC(CC)c1nnc(NC(=O)C2CC(=O)N(CCc3ccc(F)cc3)C2)s1 (stereo not given)	?	?	-	11µM	0	3.2µM
O=C(NCc1ccc(Cl)cc1)C(=O)Nc1cccc(Br)c1	0	0	-	-	0	0
O=C(Nn1c(-c2ccncc2)nc2ccccc2c1=O)c1ccc(Br)cc1	0	0	-	0	0	0
CCOC(=O)c1cccc(NC(=O)NCCc2c(C)nn(C)c2C)c1	0	0	-	-	0	0[12.7 µM]
CC1(OC(=O)CCc2ccccc2)C(=O)C=C2C=C(c3ccsc3)OC=C2C1=O (stereo not given)	-	50µM	-	0	-	?
OCC1OC([S-])[C@H](O)C(O)C1O.[Au+] (stereo not given in full)	-	-	-	2.2µM	-	?
Cc1ccc(S(=O)(=O)/N=C2/NC(=O)/C(=C\c3cc(Br)cc(Br)c3O)S2)cc1	?	32µM	-	?	50µM	32µM
CCOc1ccc(Nc2nc(Cc3nnc(SCC(=O)NCC4CCCO4)n3C)cs2)cc1 (stereo not given)	0	?	0	28µM	?	0
COc1ccccc1NC(=O)CSC1=Nc2ccccc2C2=NC(CC(=O)NCc3ccc4c(c3)OCO4)C(=O)N12 (stereo not given)	0	0	-	-	0	0
CCOc1ccccc1C1Nc2ccccc2-c2nnc(SCc3ccccc3)nc2O1 (stereo not given)	0	0	-	-	0	?
Oc1c(I)cc(Cl)c2cccnc12	0	40µM	?	0	79µM	35µM
NC(=O)N/N=C\c1cc(Br)ccc1O	0	0	0	0	0	0
O=[N+]([O-])c1cc(/C=N/N/C(=N/c2ccccn2)c2ccccn2)ccc1O	0	32µM	?	0	79µM	50µM
Cc1cc(C)n2nc(C(=O)NNC(=O)c3ccc(Cl)cc3)nc2n1	0	89µM	-	?	0	?
CCOC(=O)c1ccc(N=C2C(=S)N(c3ccc(C(=O)OCC)cc3)C(=N)N2/N=C/c2ccccc2)cc1	0	0	0	0	?	3.98µM
Nc1nc2ccccc2n1C(=O)c1ccc(F)cc1	0	0	0	0	0	?
CCN1C(c2ccccc2)=C(c2ccccc2)S/C1=C/C=C1\SC(=S)N(C)C1=O	11µM	2.5µM	?	?	8.9µM	5.6µM
C=CCOc1ccc(C2C(C(=O)c3ccc(C)o3)=C(O)C(=O)N2Cc2cccnc2)cc1 (stereo not given)	0	0	-	0	?	40µM
COc1ccc(S(=O)(=O)c2cn(Cc3ccccc3)c3cc(N4CCCC4)c(F)cc3c2=O)cc1	0	0	-	-	0	0
CC(=O)N1c2ccccc2CC1C(=O)N1CCN(c2cccc(C)c2C)CC1 (stereo not given)	0	0	-	-	0	0[12.7 µM]
Oc1[nH]c2ccccc2c1N=Nc1nc(Nc2ccccc2)nc(N2CCOCC2)n1	0	?	-	16µM	0	0
SMILES	HP1b chromo inh	BAZ2B inh	L3MBTL1 inh	Sfp PPTase inh	JMJD2A Tudor inh	G9a block
S=c1[nH]nc(-c2ccc(Cl)cc2)n1/N=C/C=C/c1ccco1	?	?	28µM	56µM	56µM	-
O=C(Cc1ccc([N+](=O)[O-])cc1)Nc1ccc2c(c1)OCO2	0	0	-	0	0	0
CC(C)c1ccc(O)c(NC(=S)NC(=O)c2cccnc2)c1	0	0	0	0	0	0
CCOc1ccc(C2=NC(c3cccs3)=Nc3ccc(C(C)C)cc3N2)cc1	0	22.4µM	-	-	20µM	10µM
NC(=O)c1ccc(NC(=O)COC(=O)c2ccc(Cl)nc2)cc1	0	0	0	-	0	7.9µM
COc1ccc(N2C(=O)/C(=C/c3ccc([N+](=O)[O-])cc3)C=C2c2ccccc2)cc1	3.2µM	2.2µM	0	0	2.8µM	-
COc1ccc(-c2nc3ccccc3n2Cc2ccc(C)cc2)cc1	0	?	-	0	0	0
Clc1ccc(-c2cnnc(-c3ccccn3)n2)cc1	0	-	3.2µM	-	10µM	-
O=C1CCC2(CC1)NC(=O)N(c1ccccc1)N2	0	0	0	0	0[11.4 µM]	7.1µM
Nc1nc(-c2cccc(NS(=O)(=O)c3ccccc3)c2)cs1	0	?	0	0	?	44.7µM
Cc1ccc(CNC(=O)c2cccnc2)cc1	0	-	-	-	0	-
COc1ccc(S(=O)(=O)Oc2ccc3c(c2)O/C(=C\c2cccnc2)C3=O)cc1	0	?	-	0	?	40µM
O=C(Cn1cnc2ccccc2c1=O)Nc1nc2ccccc2s1	0	0	0	0	0	44.7µM
COc1ccc(NCc2cccn2-c2nnc(N3CCCCCC3)s2)cc1	?	0	-	-	45µM	?
CCc1ccc(NC(=O)c2cccc(N3CCCS3(=O)=O)c2)cc1	0	0	-	-	0	0
Clc1ccc(OCCn2ccnc2)c2ccccc12	0	?	-	0	?	0
CC(C)c1ccc(NC(=O)C(c2ccccc2)N(Cc2ccco2)C(=O)CC2NC(=O)NC2=O)cc1 (stereo not given)	0	?	-	0	0	14µM
CCN(c1ccccc1)S(=O)(=O)c1cc2c(cc1C)N(C)CCO2	0	?	0	0	?	79µM
COc1ccccc1C(=O)C1CCCN(Cc2ccc3c(c2)OCCO3)C1 (stereo not given)	0	0	0	0	0	0
O=C(N/N=C/C1=C(N2CCOCC2)C(=C\c2ccccc2)/CC1)Nc1ccccc1	0	0	0	0	0	0
Nc1c(C(=O)Nc2ccc(Br)cc2)sc2nc(-c3ccncc3)ccc12	0	0	-	-	0	0
COc1ccc(CN(CCC#N)C(=S)NC(=O)c2ccccc2)cc1	0	0	0	0	0	40µM
CCOC(=O)c1sc2cc([N+](=O)[O-])cc(SCC(=O)OC)c2c1N	?	40µM	-	?	45µM	7.9µM
